The campaign covered roughly 5,500 compounds. About 2,000 (36%) were called active. Not shown: some 18% with an inconclusive outcome. This is one part of the list. A number with no mark means an inactive call. Cut-off read from the data, not from the text of the source: active = normalized growth mostly below about 0.91 (no sharp cut-off); inconclusive = no clear call, values can overlap the other calls; inactive = mostly above about 0.92.
Test: chemical genetic growth profiling, strain panel (AID 1159580);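 note: tested at 20 µM; growth read once vehicle control cultures reached saturation at 30 °C; 1 = growth at the plate median or of vehicle wells; lower values mean less growth of the strain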
Conditions: S. cerevisiae deletion strains, growth OD
[1] = locus YAL013W, strain DEP1, active compounds read low
[2] = locus YGR078C, strain PAC10, active compounds read low
[3] = locus YJR075W, strain HOC1, active compounds read low
[4] = locus YPL055C, strain LGE1, active compounds read low
[5] = locus YPL241C, strain CIN2, active compounds read low

Structure (SMILES): CC(=O)[C@H]1CC[C@H]2[C@@H]3CCC4=CC(=O)CC[C@]4(C)[C@H]3CC[C@]12C
- normalized growth [1]: 0.994
- normalized growth (locus YAL040C, strain CLN3, active compounds read low): 0.992
- normalized growth (locus YCL061C, strain MRC1 (second series), active compounds read low): 1
- normalized growth (locus YDR363W, strain ESC2, active compounds read low): 1.01
- normalized growth (locus YER002W, strain NOP16, active compounds read low): 0.973
- normalized growth [2]: 0.998
- normalized growth (locus YGR229C, strain SMI1, active compounds read low): 1.17 [resistant] (active)
- normalized growth [3]: 0.99
- normalized growth (locus YMR307W, strain GAS1, active compounds read low): 0.979
- normalized growth (locus YNL175C, strain NOP13, active compounds read low): 0.991
- normalized growth (locus YNL197C, strain WHI3, active compounds read low): 0.986
- normalized growth (locus YNL224C, strain SQS1, active compounds read low): 0.992
- normalized growth (locus YOR083W, strain WHI5 (second series), active compounds read low): 1.01
- normalized growth [4]: 0.99
- normalized growth [5]: 0.995

Structure (SMILES): CC12CCC3C(CCC4=CC(=O)CCC43CO)C1CCC2OC(=O)c1ccccc1 (stereo unspecified)
- normalized growth [1]: 0.994
- normalized growth (locus YBR229C, strain ROT2, active compounds read low): 1.01
- normalized growth (locus YCL061C, strain MRC1, active compounds read low): 0.999
- normalized growth (locus YDL101C, strain DUN1, active compounds read low): 1.01
- normalized growth (locus YDR150W, strain NUM1, active compounds read low): 0.993
- normalized growth (locus YEL061C, strain CIN8, active compounds read low): 1
- normalized growth [2]: 1.01
- normalized growth (locus YHR030C, strain SLT2, active compounds read low): 0.946
- normalized growth (locus YHR087W, strain rtc3, active compounds read low): 1.01
- normalized growth (locus YJL187C, strain SWE1, active compounds read low): 1.02
- normalized growth (locus YJR043C, strain POL32, active compounds read low): 0.996
- normalized growth [3]: 1.02
- normalized growth (locus YLR039C, strain RIC1, active compounds read low): 0.978
- normalized growth (locus YLR058C, strain SHM2 (second series), active compounds read low): 1
- normalized growth (locus YLR085C, strain ARP6, active compounds read low): 1
- normalized growth (locus YLR262C, strain YPT6, active compounds read low): 0.956
- normalized growth (locus YML094W, strain GIM5, active compounds read low): 1
- normalized growth (locus YMR219W, strain ESC1, active compounds read low): 1.01
- normalized growth (locus YMR263W, strain SAP30, active compounds read low): 0.991
- normalized growth (locus YNL153C, strain GIM3, active compounds read low): 1.01
- normalized growth (locus YNL298W, strain CLA4 (second series), active compounds read low): 1.05
- normalized growth (locus YNL322C, strain KRE1, active compounds read low): 1.02
- normalized growth (locus YNR030W, strain Alg12, active compounds read low): 0.986
- normalized growth [4]: 1.02
- normalized growth [5]: 1.02
- normalized growth (locus YPR135W, strain CTF4, active compounds read low): 0.923
